Assay results published in PubChem BioAssay AID1619 (SRMLSC, 2009).
Screen size: about 220,000 compounds; about 830 (0.38%) were called active.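 Rule for the calls: active = compound inhibiting the enzyme by more than half at any dose during confirmatory dose-response retesting; inconclusive = strong single-dose inhibitors picked by rank but not retested; inactive = the rest.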 A selection follows. Results with a measured potency or affinity are listed apart.

Molecular target: Leucine aminopeptidase (Plasmodium falciparum (isolate 3D7)) (UniProt Q8IL11)
Test: P. falciparum M17LAP inhibitors, primary screen, biochemical, fluorogenic H-Leu-NHMec substrate, 1536-well (AID 1619);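 note: plate controls were full reaction with DMSO carrier for no effect and no enzyme background for full effect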
Details: recombinant M17LAP, H-Leu-NHMec fluorogenic kinetic assay; at 30 µM; active compounds read high

Sequence of Leucine aminopeptidase (Plasmodium falciparum (isolate 3D7)) (Q8IL11 whole entry, looked up): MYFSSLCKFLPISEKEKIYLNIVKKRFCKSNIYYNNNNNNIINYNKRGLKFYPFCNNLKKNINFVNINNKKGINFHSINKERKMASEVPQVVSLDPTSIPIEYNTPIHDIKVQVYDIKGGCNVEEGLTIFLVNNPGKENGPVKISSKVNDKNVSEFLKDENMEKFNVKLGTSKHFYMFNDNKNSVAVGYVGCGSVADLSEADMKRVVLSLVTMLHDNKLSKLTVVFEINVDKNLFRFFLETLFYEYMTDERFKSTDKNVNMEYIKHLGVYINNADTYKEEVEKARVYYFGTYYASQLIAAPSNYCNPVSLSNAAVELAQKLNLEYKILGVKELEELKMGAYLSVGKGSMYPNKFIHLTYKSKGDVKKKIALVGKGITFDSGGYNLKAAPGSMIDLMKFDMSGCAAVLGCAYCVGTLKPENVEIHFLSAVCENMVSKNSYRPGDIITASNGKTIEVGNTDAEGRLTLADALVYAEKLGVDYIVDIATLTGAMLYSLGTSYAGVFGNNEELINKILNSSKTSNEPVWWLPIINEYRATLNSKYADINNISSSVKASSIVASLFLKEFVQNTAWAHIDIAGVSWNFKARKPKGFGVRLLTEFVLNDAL

inhibition, inactive:
COc1ccc(Cl)cc1C(=O)N(Cc1nc(-c2cccc(C)c2)no1)C(C)C -1.6%, CC(C)(C)c1ccc(C(=O)Nc2ccc(O)c3c(=O)cc(-c4cccc(Cl)c4)oc23)cc1 0.21%, Cc1nnc(-c2cnn(C)c2N)n1CCCN(C)C -1.24%, Cc1ccccc1N1CCN(C(=O)CN2C(=O)c3ccccc3C2=O)CC1 -9.93%, O=C(Nc1ccc2nsnc2c1)c1cccs1 6.9%, Cc1ccc(S(=O)(=O)Oc2ccccc2/C=N/Nc2ccc(C(=O)O)cc2)cc1 28%, CC(=O)CC(C)(C)Nc1nc2ccc([N+](=O)[O-])cc2o1 13.3%, COC(=O)c1ccc(C)c(NS(=O)(=O)c2ccc(C)c([N+](=O)[O-])c2)c1 1.7%, O=C1C2CCCN2C(c2ccc(F)cc2)N1c1nccs1 (stereo not given) 0.99%, Cc1cccc(Oc2ccc(NC(=O)C3CC=CCC3C(=O)O)cc2)c1 (stereo not given) 2.18%, Cc1cc(C)cc(Oc2ccc(NC(=O)C3CC=CCC3C(=O)O)cc2)c1 (stereo not given) 5.05%, Cc1cccc(-n2c(CNC(=O)c3ccc(S(=O)(=O)N(C)C)cc3)nnc2SCC(=O)Nc2ccc(F)cc2)c1 -5.07%, COc1cccc(CNc2nc3nc(C)cc(=O)n3[nH]2)c1 -3.52%, CC(C)(C)c1ccc(OC(=O)CN2C(=O)C3C4CCC(C4)C3C2=O)cc1 (stereo not given) -0.46%, Cc1ccc(SCC(=O)Nc2ccccc2C(=O)O)cc1 -12.3%, CC(=O)Nc1cccc(C(=O)Nc2ccccc2C(=O)O)c1 4.74%, Cc1c(C(=O)O)cnc2c([N+](=O)[O-])cnn12 12.2%, CCOC(=O)c1cnc2c([N+](=O)[O-])cnn2c1C 12.8%, O=C(O)c1cc2ncc(-c3[nH]ncc3[N+](=O)[O-])cn2n1 15.3%, Cc1cnc2c(C(=O)O)cnn2c1 13.5%, Cc1ccc(NC(=O)/C(Cl)=C/c2ccccc2)cc1C 0.91%, Cc1ccc(S(=O)(=O)N2CCN(c3ccc([N+](=O)[O-])c(NCCN4CCOCC4)c3)CC2)cc1 3.35%, CC(=O)Nc1nc(C)c(Oc2ccc(Cl)cc2Cl)c(=O)[nH]1 7.16%, O=C(O)C1C2CCC(O2)C1C(=O)NCc1ccc(Cl)cc1 (stereo not given) 2.78%, Cc1sc(NC(=O)c2cc3ccccc3oc2=O)c(C(=O)OC(C)C)c1-c1ccccc1 5.06%, CC(C)OC(=O)c1cc(NC(=O)C2C3CCC(O3)C2C(=O)O)cc(C(=O)OC(C)C)c1 (stereo not given) 2.91%, Cc1sc(NC(=O)C2C3CCC(O3)C2C(=O)O)nc1-c1ccc(CC(C)C)cc1 (stereo not given) 6.67%, O=C(c1cccc(C(F)(F)F)c1)N1CCc2c([nH]c3ccccc23)C1C(F)(F)F (stereo not given) -3.58%, Cc1cc(C)n(C2CC(=O)N(c3cccc(Cl)c3)C2=O)n1 (stereo not given) 10.2%, CCOc1cc(/C=N/n2cnnc2)ccc1OS(=O)(=O)c1ccc(C)cc1 -1.56%, O=C(NCCCN1CCCC1=O)c1cc(NS(=O)(=O)c2ccc(F)cc2)cc(NS(=O)(=O)c2ccc(F)cc2)c1 22.7%, Cc1cccc(NC(=O)CSc2ncnc3nc[nH]c23)c1 56.5%, O=C(CSc1ncnc2nc[nH]c12)Nc1ccc(Br)cc1Cl 9.25%, O=C(CSc1ncnc2nc[nH]c12)Nc1ccccc1C(F)(F)F 12%, Cc1cccc(NC(=O)CSc2ncnc3nc[nH]c23)c1C 43.9%, O=C(O)COc1cccc(NC(=O)C2CCCO2)c1 (stereo not given) 5.81%, C=CCn1c(O)c(N=Nc2nc3ccccc3c(=O)n2-c2ccccc2)c2ccccc21 -2.79%, O=C(CCCO)N/N=C/c1ccccc1[N+](=O)[O-] 8.09%, O=C(CSc1nc(O)c(-c2ccccc2)c(=O)[nH]1)N1CCOCC1 12.3%, CCOc1ccc(N2C(=O)C3Sc4[nH]c(=O)sc4C(c4ccc(OC)c(OC)c4)C3C2=O)cc1 (stereo not given) -5.76%, Cc1ccc(C)c(NC(=O)C2CC3c4ccccc4C2c2ccccc23)c1 (stereo not given) -1.72%, Cc1ccccc1NC(=O)C1CC(Cl)=CCC1C(=O)O (stereo not given) 43.5%, O=C(O)C1CC=CCC1C(=O)Nc1ccccc1C(=O)N1CCN(c2ccc(F)cc2)CC1 (stereo not given) 23.1%, Cc1cc(NC(=O)C2CC=CCC2C(=O)O)no1 (stereo not given) 41.7%, O=C(O)C1CC=C(Cl)CC1C(=O)NCc1ccccc1 (stereo not given) 36.4%, Cc1ccc(N2CCN(C(=O)c3ccccc3NC(=O)C3CC=CCC3C(=O)O)CC2)cc1 (stereo not given) 49.9%, O=C(NCCN1CCN(c2cccc(Cl)c2)CC1)C1CCCN(S(=O)(=O)c2cnc[nH]2)C1 (stereo not given) -4.03%, NC(=O)CN1CCN(c2ccccc2F)CC1 4.96%, C/C(=N/NC(=O)c1cn(-c2cccc(C)n2)cn1)c1ccc(C)cc1 -2.51%, CCOC(=O)c1ccc(-n2c(CN(CC)CC)nc3ccc([N+](=O)[O-])cc3c2=O)cc1 2.23%, Brc1cc2[nH]cnc2c2ccccc12 4.81%, Cn1c(N)c(C(=O)COc2ccc(C#N)cc2)c(=O)n(C)c1=O 7.75%, O=c1c(N2CCOCC2)coc2ccccc12 9.22%, CCCCc1sc(-c2c(C#N)c(N)nc3c2CCCCC3)cc1[N+](=O)[O-] 1.41%, O=C(CN1C(=O)C2C3C=CC(C4CC34)C2C1=O)Nc1cccc2ncccc12 (stereo not given) 6.24%, O=C(CN1C(=O)C2C3C=CC(C4CC34)C2C1=O)NCc1ccco1 (stereo not given) 1.4%, CCOc1ccc(-n2c(Cc3cc(=O)[nH]c(=O)[nH]3)nnc2SCc2cccnc2)cc1 6.43%, COc1ccc(N2CC(O)(c3ccc(C)cc3)[N+]3=C2CCCC3)cc1 (stereo not given) 1.14%, COC(=O)c1cc(C(=O)c2cc(Cl)ccc2O)coc1=N 10.7%, COCCOC(=O)c1cc(C(=O)c2cc(Cl)ccc2O)coc1=N 12.5%, CC(C)OC(=O)c1cc(C(=O)c2cc(Br)ccc2O)coc1=N 0.53%, CC(C)OC(=O)c1cc(C(=O)c2cc(Cl)ccc2O)coc1=N -2.46%, Cn1c(CC(=O)c2ccc(Br)cc2)[n+](C)c2ccccc21 2.42%, Nc1nc(CSc2ncn[nH]2)nc(Nc2ccc(F)cc2)n1 -4.26%, O=S(=O)(c1ccc2c(c1)OCCO2)N1CCC(n2nnc3cc(F)ccc32)CC1 4.13%, CC1(C)CC(=O)c2sc(NS(=O)(=O)c3ccc(F)cc3)nc2C1 48.1%, CC1(C)CC(=O)c2sc(NS(=O)(=O)c3ccc(Br)cc3)nc2C1 18.8%, c1ccc(-c2nc3nc4ccccc4nc3n2Cc2ccco2)cc1 1.08%, COc1ccc(-c2noc(CCCC(=O)N3CCOCC3)n2)cc1 -3.55%, CCOc1cc(/C=N/N=C2/NC(=O)C(CC(=O)O)S2)ccc1OCc1ccc(Cl)cc1 (stereo not given) 5.31%, COc1cc(/C=N/N=C2/NC(=O)C(CC(=O)O)S2)ccc1OCc1ccc(Cl)cc1 (stereo not given) 23.2%, CCOc1ccc2[nH]c(=O)c(CN(CCO)C(=O)CC)cc2c1 -5.26%, Nc1c(C(=O)c2ccccc2)oc2ccc(Br)cc12 -7.77%, COC(=O)c1oc2ccc(Br)cc2c1NC(=O)c1ccccc1 14.5%, C=CCNCCOc1c(C)cc(C)cc1Cl 20.1%, CC1(C(=O)OCC(=O)Nc2ccccc2)CC1(Cl)Cl (stereo not given) 1.25%, CCN(C(=O)Cn1cnc2cc([N+](=O)[O-])ccc2c1=O)C1CCS(=O)(=O)C1 (stereo not given) 12.2%, Oc1ccc(-c2cccc(-c3ccc(O)cc3)n2)cc1 1.28%, Cc1ccc(-c2nc(N=Nc3ccc(O)cc3)n[nH]2)cc1 12.9%, CCOc1ccc(/C=C2\SC(=S)N(CCC(=O)O)C2=O)cc1 6.65%, O=C(O)c1ccc(N2C(=O)CC(N3C(=O)/C(=C/c4ccc(Cl)cc4)SC3=S)C2=O)cc1 (stereo not given) 6.02%, Cc1ccc(NC(=O)/C=C/c2ccco2)nc1 11.5%, O=C(Nc1ccccc1N1CCCC1)c1ccc([N+](=O)[O-])cc1Cl 9.68%, CCCCN1C(=O)/C(=C/C=C2\SCCN2C)SC1=S -4.21%, CCN1C(=O)/C(=C/C=C2/SCCN2C)SC1=S -8.41%, Cc1ccc(S(=O)(=O)N(CC(=O)Nc2ccccc2C(=O)O)c2ccccc2C)cc1 2.3%, Cc1ccc(S(=O)(=O)N(CC(=O)Nc2ccccc2C(=O)O)c2ccccc2)cc1 4.48%, COc1ccc(N2C(=O)c3ccccc3C2=O)cc1 -7.95%, COc1ccc2sc(C)[n+](C)c2c1 -2.85%, COc1ccc(C(O)(C(=O)NNc2ccc(C)cc2)c2cccs2)cc1 (stereo not given) 15.2%, O=[N+]([O-])c1ccc(-c2cc(-c3ccncc3)nc3ccc4ccccc4c23)cc1 -5.09%, CC1=C(O)C(=O)OC1c1c(Cl)cccc1Cl (stereo not given) -5.75%, CCCCSc1nc(C)[nH]c1[N+](=O)[O-] -54.3%, Cc1ccc(Nc2ncnc3nc[nH]c23)cc1Cl 6.48%, COc1ccccc1Nc1ncnc2nc[nH]c12 38.3%
